Compounds with a hit are over-represented: about 3.4% of the library has one in this group of screens.
FBW7 act: human FBW7 E3 ligase activation, primary screen; Q969H0; AlphaScreen FBW7–phospho-cyclin E peptide binding, activator screen; normalized activity (activation), % at 26.1 µM; 650,000 compounds, 0.13% hits; in the data active = normalized activity above about 1.9%;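 note: purified mutant Fbw7 with reduced substrate affinity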
GPR151 activ: activators of human GPR151 | PathHunter beta-arrestin GPR151 cells, luminescence | activation, % at 11.2 µM | 650,000 compounds, 1% hits | AID 1508602; in the data active = activation above about 4.9%
MITF inh: inhibitors of human MITF. O75030. AlphaScreen MITF homodimerization, bead proximity signal. inhibition, % at 2.6 µM. 650,000 compounds, 0.91% hits; in the data active = inhibition above about 50%
Target sequence (O75030 whole entry, looked up): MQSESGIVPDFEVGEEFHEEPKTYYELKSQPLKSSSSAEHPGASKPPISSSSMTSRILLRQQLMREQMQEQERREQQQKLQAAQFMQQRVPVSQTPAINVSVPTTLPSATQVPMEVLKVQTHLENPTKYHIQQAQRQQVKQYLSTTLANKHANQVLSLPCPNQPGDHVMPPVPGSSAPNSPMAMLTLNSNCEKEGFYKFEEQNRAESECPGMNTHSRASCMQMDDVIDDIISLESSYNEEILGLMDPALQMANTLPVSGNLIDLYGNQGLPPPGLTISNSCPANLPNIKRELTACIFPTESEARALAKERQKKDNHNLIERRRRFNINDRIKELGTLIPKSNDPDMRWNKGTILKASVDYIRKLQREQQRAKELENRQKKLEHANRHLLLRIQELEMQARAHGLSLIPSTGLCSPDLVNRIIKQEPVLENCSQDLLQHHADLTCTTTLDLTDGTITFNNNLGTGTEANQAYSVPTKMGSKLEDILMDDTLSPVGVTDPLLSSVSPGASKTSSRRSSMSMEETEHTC
TEAD-YAP inh: TEAD-YAP interaction inhibition; HEK-TIYL cells, TEAD-Gal4/YAP UAS-luciferase luminescence; 640,000 compounds, 1.4% hits; AID 1259422; inhibition, % at 9.12 µM; in the data active = inhibition above about 32%
Large screens that a line does not name were inactive; ! = not confirmed by another sample.

COCCNc1ccc2ncc(-c3cccc(NC(C)=O)c3)n2n1	TEAD-YAP inh 56
COC(=O)c1ccccc1NC(=O)CN1C(=O)c2ccc([N+](=O)[O-])cc2C1=O	none
CC(C)/C=C/C(=O)N1CCC(CO)(Cc2ccccc2Cl)CC1	none
COCCNc1ccc2ncc(-c3cccc(NS(C)(=O)=O)c3)n2n1	TEAD-YAP inh 42
COC(=O)C(C)OC(=O)c1ccc(Cl)c([N+](=O)[O-])c1 (configuration not stated)	FBW7 act 3.0
C#CCOc1ccc(/C=C2/C(=O)ON=C2C)cc1	MITF inh 58.0
Cn1c(=O)c2c(nc(Cl)n2Cc2cccc(C(F)(F)F)c2)n(C)c1=O	TEAD-YAP inh 36.6
O=C(COc1ccccc1)N1c2ccccc2Sc2ccccc21	TEAD-YAP inh 62
Cc1cccc(OCC(=O)Nc2ccc(C)cc2Br)c1	none
O=C(CCSc1ccc(Cl)cc1)Nc1nc(-c2ccccn2)cs1	TEAD-YAP inh 34
Cc1ccc2nc(-c3cc(N)ccc3O)oc2c1	none
COc1ccc(CNc2ncnc3c2c(-c2ccccc2)cn3-c2cccc(Cl)c2)cc1	none
c1cncc(-c2csc(Nc3ccnc(Nc4ccc(N5CCOCC5)cc4)c3)n2)c1	TEAD-YAP inh 33.1
O=C(CCC1CCCC1)N1CCN(C(=O)c2cccc(F)c2)CC1	none
CN(C)c1ccc(C(=O)N2CCOCC2)cc1	none
O=C(Nc1ccc(N2CCCCC2)cc1)c1ncn[nH]1	TEAD-YAP inh 82.1
COc1ccc2c(c1)C(C)=CC(C)(C)N2C(=O)CCl	TEAD-YAP inh 35
Cc1cc(F)ccc1S(=O)(=O)NCCc1csc2nc(-c3ccc(F)cc3)nn12	none
O=C(CCc1ccccc1)NC(c1ccc2c(c1)OCO2)c1c(O)ccc2ccccc12 (configuration not stated)	none
CCc1nnc2n1N=C(c1ccc3c(c1)OCCO3)CS2	TEAD-YAP inh 51
Cc1csc2ncc(C(=O)NCCCO)c(=O)n12	none
Cc1ccc(NC(=O)CC2Sc3ccccc3NC2=O)c([N+](=O)[O-])c1 (configuration not stated)	TEAD-YAP inh 48.1
Cc1cc(C)c2sc(NC(=O)c3ccccc3C)nc2n1	TEAD-YAP inh 61
CN(Cc1ccccc1)c1ccnc2c(-c3cccc(C(=O)O)c3)cnn12	TEAD-YAP inh 89
COCCCNC(=O)c1cnn2c(C)c(Cc3ccc(C)cc3)c(C)nc12	TEAD-YAP inh 40
c1cncc(-c2nc(NC3CCCCC3)cc(-c3ccncc3)n2)c1	none
O=c1c(Nc2ccc(F)c(Cl)c2)c(-c2ccccc2)c1=O	none
c1ccc(-c2ccn[nH]2)c(Nc2ccnc(Nc3ccc(N4CCOCC4)cc3)c2)c1	TEAD-YAP inh 38.2
COc1ccccc1-n1c(SC)nc(O)cc1=O	FBW7 act 3.9
NC(=O)C1CCN(C(=O)/C=C/c2ccc([N+](=O)[O-])cc2)CC1	none
N#Cc1cc2cc3c(cc2nc1SCC(=O)NCc1ccccc1)OCCO3	TEAD-YAP inh 36
NS(=O)(=O)c1ccc(N=Nc2ccc(O)c3ncccc23)cc1	MITF inh 80
COc1ccc(C)cc1NC(=O)N1CCC(CO)(CC2CCCCO2)CC1 (configuration not stated)	none
Cc1ccccc1-n1nc2c(c1NC(=O)c1cc([N+](=O)[O-])ccc1Cl)CSC2	TEAD-YAP inh 74
O=[N+]([O-])c1ccc(C(Nc2ccccn2)c2ccc3cccnc3c2O)cc1 (configuration not stated)	TEAD-YAP inh 71.9
N#Cc1cc2cc3c(cc2nc1NCCCNC(=O)NCc1ccccc1)OCO3	none
O=C(CC(c1ccccc1)c1ccccc1)N1CCOCC1	none
CC1CCC(C(C)C)C(OC(=O)Cn2c(-c3ccc(Cl)cc3)[n+](C)c3ccccc32)C1 (configuration not stated)	TEAD-YAP inh 45
NNC(=S)NCCc1ccc(Cl)cc1	none
COc1ccc(C)cc1NS(=O)(=O)c1ccc(C)cc1	none
CCCCOC(=O)CSc1nnc(-c2ccc(N(C)C)cc2)o1	TEAD-YAP inh 41
COc1cccc(/C=N/NC(=O)c2cccnc2)c1O	MITF inh 71
CC(=O)c1cn(CC(=O)Nc2cccc(C)c2C)c2ccccc12	TEAD-YAP inh 40
Cc1cc(OS(=O)(=O)c2ccc(F)cc2)c(C)cc1CN1CCOCC1	none
O=C(N/N=C\c1ccccc1Br)c1cnccn1	none
CCCCCNC(CC(=O)Nc1cc(C)ccc1C)C(=O)O (configuration not stated)	none
CCOC(=O)c1c(C)c(C(=O)Nc2cc(C)ccc2OC)c(C)n1CC	TEAD-YAP inh 41
C=C(C)c1cccc(C(C)(C)NC(=O)NNC(=O)c2ccc([N+](=O)[O-])cc2)c1	none
O=S(=O)(c1cccc(S(=O)(=O)N2CCc3ccccc32)c1)N1CCCC1	TEAD-YAP inh 43
NC(=O)c1cccc(-c2ccnc(Nc3ccc(N4CCOCC4)cc3)n2)c1	none
COc1ccc(-c2noc(CN(C3CCCCC3)S(=O)(=O)c3ccccc3)n2)cc1	none
COc1cc(Nc2cc(C)nc(Nc3ccccc3)n2)cc(OC)c1OC	TEAD-YAP inh 47
COc1ccc(/C=N/Nc2cc(-n3cc(C)cn3)ncn2)c(OC)c1	none
COc1ccc2cc(-c3cc(C(=O)OCC(N)=O)c4ccccc4n3)ccc2c1	none
NC(=O)c1ccc(-c2nc(N)c3ncn(-c4ccsc4)c3n2)cc1	TEAD-YAP inh 58
Oc1ccc(O)c(Cc2nc3ccccc3s2)c1	TEAD-YAP inh 53
Cc1ccc(C(C)C)c(OCCCCn2ccnc2)c1	none
CCC(C(=O)Nc1ccccc1C(=O)OC)n1c2ccccc2c2nc(=O)cc(C)n21 (configuration not stated)	none
COc1cc(Nc2ncc(C)c(Nc3ccccc3)n2)cc(OC)c1OC	TEAD-YAP inh 34
CC1CC(C)CN(C(=O)c2ccc(SCc3ccncc3)c([N+](=O)[O-])c2)C1 (configuration not stated)	none
COc1ccc(-c2nc3ccc(C(=O)NCc4cccnc4)cc3nc2-c2ccc(OC)cc2)cc1	TEAD-YAP inh 44.5
COc1cccc(N2CCN(Cc3nnnn3Cc3ccccc3)CC2)c1	none
COc1ccccc1/C=C/C(=O)NC1CCCC1	none
COCCCN1C(=O)c2[nH]nc(-c3ccccc3O)c2C1c1cccc(Br)c1 (configuration not stated)	TEAD-YAP inh 35.3
COC(=O)C1=C(C)OC(N)=C(C#N)C1c1ccccc1C(F)(F)F (configuration not stated)	none
O=C(NCC1CCCO1)c1cc(S(=O)(=O)N2CCc3ccccc32)ccc1F (configuration not stated)	none
CCOc1ccc(C(=O)NC(=S)Nc2ccccn2)cc1	TEAD-YAP inh 86.0
N#CC1=C(N)Oc2c(ccc3cccnc23)C1c1ccccc1Cl (configuration not stated)	none
COc1ccc(NC(=O)Cn2c(-n3nc(C)cc3C)nc(C)cc2=O)cc1	none
CCN(CC)c1ccc(/C=N\NC(=O)c2ccc(O)cc2)c(O)c1	none
Cc1nc(N=Nc2ccc(S(=O)(=O)O)cc2S(=O)(=O)O)c(COP(=O)(O)O)c(C=O)c1O	MITF inh 75!
Cc1ccc(S(=O)(=O)N2CCc3ccccc32)cc1[N+](=O)[O-]	TEAD-YAP inh 56
